The list is not random: actives were taken first. Their share in the collection is about 3%.
S16 F2sN tox: cytotoxicity in S16 Pmp22-F2sN Schwann cells | S16 Pmp22-F2sN Schwann cells viability, CellTiter-Glo, 24 h | 43,000 tested, 0.48% active | Potency, µM (top dose mostly 57.5 µM), for the others: top-dose activity change, negative = cytotoxicity, usual class: cytotoxic | AID 1508642; further: potency means the concentration at half of the fitted maximal effect; on the % scale 0 is the no-effect control and ±100 the full control effect; nearly all actives have a fitted effect of over 65% in size
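S16 Schwann cells carrying the Pmp22-F2sN reporter, seeded in 1536-well format, were exposed to library compounds for 24 h at 37C. Viability was read as CellTiter-Glo luminescence after 15 min at room temperature.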
p53null 32C tox: p53 null cell cytotoxicity, permissive temperature. H1299-neo p53 null cells, ATP luminescence, 24 h, 32C. Potency, µM (doses to about 46.1 µM), for the others: at the highest dose activity change, negative = cytotoxicity, usual class: cytotoxic. AID 903. 55,000 tested, 0.62% active;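 further: potency means the concentration at half of the fitted maximal effect; 0% = DMSO only and -100% = full killing by 100 µM tamoxifen; nearly all actives have a fitted effect of over 55% in size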
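H1299-neo, 600 cells/well; overnight 37C; cpd up to 46 uM, 24 h at 32C; ATPlite luminescence after 20 min RT; normalized to DMSO (0%) and tamoxifen 100 uM (100% kill); Hill-fit AC50.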
p53null 39C kill: kills p53 null cells at the nonpermissive temperature | 55,000 tested, 0.97% active | H1299 p53-null (neo) cells, 39C, ATPlite viability, 24 h | Potency, µM (doses to about 46.1 µM), without a hit: at the top dose activity, negative = cell killing, usual class: cytotoxic | AID 904;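 further: potency means the concentration at half of the fitted maximal effect; 0% = DMSO only and -100% = full killing by 100 µM tamoxifen; nearly all actives have a fitted effect of over 50% in size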
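H1299 lung cancer cells, p53-null (H1299-neo) or expressing p53 A138V (H1299-p53A138V), were plated overnight at 37C, then exposed to compounds at up to 46 uM for 24 hr at 39C. Viability was read by ATP-based luminescence.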
PMP22 txn: modulators of PMP22 gene transcription in S16 Schwann cells; S16 Pmp22-F2sN Schwann cells, FLuc/NLuc coincidence luminescence, 24 h; 43,000 tested, 2% active; Potency, µM (doses to about 57.5 µM), for the others: at the highest dose activity change, negative = inhibition, most hits filed as inhibitors; active means clear falling dose curves in both reporters; inconclusive means both reporters move, but less clearly or upward; inactive means either reporter flat; the % is the NLuc reporter signal; further: potency means the concentration at half of the fitted maximal effect; on the % scale 0 is the no-effect control and ±100 the full control effect
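Rat S16 Pmp22-F2sN cells, 500-1,000/well in phenol red-free DMEM + 10% FBS, compound-treated 24 h (37C, 5% CO2). Luminescence: FLuc read, Stop&Glo added, NLuc read.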
mTORC1 inh: mTORC1 pathway inhibition measured by phospho-rpS6; Tsc2-/- p53-/- MEF, phospho-rpS6 immunofluorescence/PI, 24 h; Potency, µM (highest dose often 38.3 µM), for the others: top-dose activity change, negative = inhibition, usual class: inhibitors; 44,000 tested, 0.78% active; AID 493208;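 further: potency means the concentration at half of the fitted maximal effect; plate controls were DMSO for no effect and rapamycin for full effect; nearly all actives have a fitted effect of over 50% in size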
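Read-out: phospho-S6 Alexa-488 intensity over PI intensity per well, scored as % active cells using thresholds from rapamycin (7.5 nM) and DMSO controls. Tsc2-/-, p53-/- MEFs exposed to compound for 24 h; PI cell count recorded as viability.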
SKOV3 invasion: inhibitors of ovarian cancer cell adhesion and invasion in omental model | 46,000 tested, 0.1% active | Potency, µM (titrated, usually from 45.8 µM), without a hit: top-dose activity change, negative = inhibition, most hits filed as inhibitors | SKOV3ip1-GFP adhesion/invasion on 3D omental model, fluorescence;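 further: potency means the concentration at half of the fitted maximal effect; plate controls were DMSO wells for no effect and tomatine positive control wells for full effect; nearly all actives have a fitted effect of over 65% in size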
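Adhesion/invasion was scored as fixed GFP-labeled SKOV3ip1 cell counts (488/509 nm), normalized to DMSO and tomatine controls. Cancer cells in serum-free medium, with four compound doses (0.36-46 umol/L), sat 2 hr at RT then 16 hr at 37 C on a 48 hr fibroblast/mesothelial/ECM culture.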
NLuc saturating: counter-screen for PMP22 expression modulators: NanoLuc inhibition, saturating substrate. Secreted NLuc enzyme (filtered S16 cell medium), Nano-Glo luminescence. 690 tested, 4% active. Potency, µM (doses to about 57.5 µM), without a hit: top-dose activity change, negative = inhibition, hits mostly inhibitors. shares compounds with PMP22 txn. AID 1508638; further: potency means the concentration at half of the fitted maximal effect; on the % scale 0 is the no-effect control and ±100 the full control effect
NLuc Km ctr: counter-screen for PMP22 expression modulators: NanoLuc inhibition at Km. shares compounds with PMP22 txn. secreted NLuc enzyme, coelenterazine luminescence, Km conditions. Potency, µM (top dose mostly 57.5 µM), inactives show top-dose activity change, negative = inhibition, usual class: inhibitors. 690 tested, 5% active; further: potency means the concentration at half of the fitted maximal effect; on the % scale 0 is the no-effect control and ±100 the full control effect
FLuc ctr PMP22: firefly luciferase enzyme inhibition artifact for PMP22 screen | 690 tested, under 10 active | Potency, µM (top dose mostly 57.5 µM), for the others: at the highest dose activity, negative = inhibition, most hits filed as inhibitors | shares compounds with PMP22 txn | purified P. pyralis FLuc, luminescence, 10 min; further: % of control where 0% means no effect
Target sequence (P08659 whole entry, looked up): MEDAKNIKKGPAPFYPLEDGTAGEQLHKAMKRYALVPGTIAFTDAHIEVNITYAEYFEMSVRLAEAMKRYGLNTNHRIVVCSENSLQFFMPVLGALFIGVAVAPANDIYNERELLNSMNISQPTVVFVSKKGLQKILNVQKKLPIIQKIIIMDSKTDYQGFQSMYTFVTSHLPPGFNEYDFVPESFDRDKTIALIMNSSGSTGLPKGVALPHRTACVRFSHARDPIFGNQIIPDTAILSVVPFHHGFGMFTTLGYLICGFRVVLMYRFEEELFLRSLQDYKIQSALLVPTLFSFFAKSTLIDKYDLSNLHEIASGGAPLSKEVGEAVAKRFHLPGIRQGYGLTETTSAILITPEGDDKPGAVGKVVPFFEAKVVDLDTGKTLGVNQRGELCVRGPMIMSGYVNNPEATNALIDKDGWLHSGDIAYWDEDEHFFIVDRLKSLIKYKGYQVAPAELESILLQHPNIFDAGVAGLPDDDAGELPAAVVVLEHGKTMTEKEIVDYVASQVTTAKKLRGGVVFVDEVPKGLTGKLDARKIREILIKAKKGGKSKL
S16 F2sN tox cnf: confirmation of cytotoxicity in S16 Pmp22-F2sN Schwann cells (luciferase reporters placed in the Pmp22 gene) | shares compounds with PMP22 txn | S16 Schwann cells viability, CellTiter-Glo ATP luminescence, 24 h | Potency, µM (series often up to 57.5 µM), without a hit: at the top dose activity change, negative = viability loss, hits mostly cytotoxic | 690 tested, 7% active; further: potency means the concentration at half of the fitted maximal effect; on the % scale 0 is the no-effect control and ±100 the full control effect
PMP22 txn cnf: PMP22 transcription modulation, confirmatory | shares compounds with PMP22 txn | S16 Schwann cells Pmp22-F2sN, dual luciferase, 24 h | Potency, µM (top dose mostly 57.5 µM), for the others: at the highest dose activity change, negative = inhibition, most hits filed as inhibitors | 690 tested, 22% active | AID 1508646; active means clear falling dose curves in both reporters; inconclusive means both reporters move, but less clearly or upward; inactive means either reporter flat; the % is the FLuc reporter signal; further: potency means the concentration at half of the fitted maximal effect
Numbers without * were called inactive; i = inactive; ? = inconclusive; nt = not tested or not shown. Unless noted, the call rests on the fitted dose curve; in most records, active means well fitted curve in the direction sought with a large enough effect; inconclusive means small, poorly fitted or top-dose-only effect, or another doubt; inactive means no such curve, though single readings can be large; an effect the other way counts as inactive or inconclusive.

SMILES	S16 F2sN tox	p53null 32C tox	p53null 39C kill	PMP22 txn	mTORC1 inh	SKOV3 invasion	NLuc saturating	NLuc Km ctr	FLuc ctr PMP22	S16 F2sN tox cnf	PMP22 txn cnf
CCOC(=O)c1ccccc1NC(=O)Cn1c(=O)n(Cc2ccccc2)c(=O)c2c(C)c(C)sc21	-7%	7%	12%	18µM*	?	-1%	-10%	-4%	10%	6%	18%
CCOc1ccccc1NC(=O)c1c(NC(=O)COc2ccc(Cl)cc2)sc2c1CCCCC2	3%	14%	13%	-2%	10%	3%	nt	nt	nt	nt	nt
COc1ccc(OC)c(CCNc2ncnc3onc(C)c23)c1	-17%	-8%	-6%	11µM*	?	-1%	-9%	-4%	?	-13%	-26%
CCc1ccc(NC(=O)C2CCN(c3nn4cc(-c5ccc(OC)cc5)nc4s3)CC2)cc1	-7%	0%	-7%	-30%	-5%	i	nt	nt	nt	nt	nt
Cc1ccc(C)c(N2CCN(CCCNC(=O)c3cnn(-c4cccc(Cl)c4)c3C3CCN(C(=O)OC(C)(C)C)CC3)CC2)c1	?	-22%	?	?	?	i	nt	nt	nt	nt	nt
Cn1c(=O)c2c(nc(NCc3ccccc3)n2Cc2ccc(Cl)c(Cl)c2)n(C)c1=O	-24%	?	-15%	14µM*	-12%	-3%	-9%	?	-2%	-25%	?
CCOC(=O)c1c(NC(=O)c2ccc(S(=O)(=O)N3CCC(C)CC3)cc2)sc2c1CCN(C)C2	?	-26%	-2%	18µM*	15µM*	?	?	?	6%	?	18µM*
CCC(C)NC(=O)CSc1c2c(nc3cc(Cl)ccc13)CCCC2 (centres undefined)	4%	2%	-30%	12µM*	-3%	3%	?	?	5%	7%	?
CCN(CC)S(=O)(=O)c1ccc2c(c1)N(CC(=O)NCCCN1CCN(c3cc(Cl)ccc3C)CC1)C(=O)CO2	?	?	?	20µM*	?	-26%	-3%	-1%	-1%	?	?
COc1ccc(NS(=O)(=O)c2ccc3c(c2)CC(C)N3C(=O)C2CCC2)cc1OC (centres undefined)	-12%	-1%	12%	3µM*	-16%	i	-17%	?	1%	-5%	?
CCS(=O)(=O)c1ncc(Cl)c(C(=O)NCc2ccccc2)n1	?	?	-15%	8.4µM*	2.6µM*	10µM*	-7%	-20%	3%	15µM*	6.9µM*
C=CC1=C(C(=O)O)N2C(=O)[C@@H](NC(=O)C(=NO)c3csc(N)n3)[C@H]2SC1	nt	nt	nt	nt	nt	14%	nt	nt	nt	nt	nt
Cc1ccc(Cl)cc1N1CCN(CCCNc2ncnc3onc(-c4ccc(Cl)cc4)c23)CC1	4%	0%	-2%	14µM*	-2%	-3%	-7%	7%	-9%	5%	?
COc1ccc2nc(NC(=O)c3nc(SCc4ccccc4F)ncc3Cl)sc2c1	11%	-6%	13%	-1%	2%	3%	nt	nt	nt	nt	nt
Cc1cn2cc(C(=O)N(C)CCO)cc(N[C@@H]3CCOc4cccc(C)c43)c2n1	nt	nt	nt	nt	nt	3%	nt	nt	nt	nt	nt
Cc1nc(C(=O)NCC(=O)O)c(O)c2ccc(Oc3ccccc3)cc12	nt	nt	nt	nt	nt	4%	nt	nt	nt	nt	nt
COc1cc2c(cc1OC)CN(CCc1ccc(NC(=O)c3cc(OC)c(OC)cc3NC(=O)c3cnc4ccccc4c3)cc1)CC2	nt	nt	nt	nt	nt	14%	nt	nt	nt	nt	nt
COc1ccc(-c2oc3c(CC=C(C)C)c(OC4O[C@H](CO)[C@@H](O)[C@H](O)[C@@H]4O)cc(O)c3c(=O)c2OC2O[C@@H](C)[C@H](O)[C@@H](O)[C@@H]2O)cc1 (some centres undefined)	nt	nt	nt	nt	nt	-5%	nt	nt	nt	nt	nt
Cc1ccn2c(Nc3ccc(C(C)C)cc3)c(-c3cccnc3)nc2c1	?	34%	21%	?	-2%	0%	nt	nt	nt	nt	nt
CC(=O)c1ccc(NC(=O)COc2ccccc2-c2nc(C(C)C)no2)cc1	2%	-5%	1%	13µM*	-3%	0%	-9%	6%	-10%	-33%	-27%
CCOc1ccccc1N=Nc1c(C)[nH]n(-c2nc(-c3ccccc3)cs2)c1=O	nt	nt	nt	nt	nt	-4%	nt	nt	nt	nt	nt
Cc1ccc(NC(=O)CSc2nc3ccccc3nc2Cc2ccccc2)c(C)c1	-3%	4%	6%	9.5µM*	0%	-3%	-4%	-3%	-1%	17%	?
CCOc1ccccc1CNC(=O)CCn1c(=O)c2cccn2c2ccc(F)cc21	6%	10%	56%	14µM*	?	1%	1%	1%	0%	-2%	?
CCCCN(CC)C(=O)CSc1nc2n[nH]c(C)c2c(=N)n1-c1ccc(CC)cc1	?	?	10%	17µM*	0%	i	?	?	2%	14%	?
COC(=O)c1c(-c2ccc(Cl)cc2)noc1N1CCN(c2cccc(OC)c2)CC1	?	-6%	11%	7µM*	4%	-23%	?	-5%	4%	5%	12µM*
Cc1ccccc1Nc1c(-c2ccc(N3CCOCC3)cc2)nc2cccc(C)n12	-11%	?	?	-25%	1%	-23%	nt	nt	nt	nt	nt
CC(C)COc1ccccc1C1CC(=O)Nc2cc3c(cc21)OCO3 (centres undefined)	-14%	52%	?	8.4µM*	?	i	?	?	-15%	-23%	?

Screening data: PubChem BioAssay, National Center for Advancing Translational Sciences (NCATS)
